Measurements reported in PubChem BioAssay (NCI).
Compounds without any hit were thinned out: in the full panel of roughly 79,000, 15% have a hit. Activity calls are given as the source filed them. Cut-off read from the data, not from the text of the source: active = growth inhibition above about 70%; inactive = the rest.

Tests used:
[1] = NCI Yeast Anticancer Drug Screen. Data for the rad50 strain (AID 155);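 note: 0% = growth of vehicle-only cultures of the same strain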; conditions: S. cerevisiae rad50 strain growth inhibition; at 50.0 µM; hits give high values
Summary of the method: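 A DNA repair-deficient yeast mutant serves as the test organism; compound-induced growth inhibition is calculated against vehicle-treated cells.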

[2] = NCI Yeast Anticancer Drug Screen. Data for the mec2-1 strain (AID 157); conditions: S. cerevisiae mec2-1 strain, at 50.0 µM, hits give high values
Summary of the method: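 mec2-1 yeast strain, carrying an alteration in DNA damage repair or cell cycle control, was exposed to compounds; growth inhibition was measured relative to vehicle-treated controls.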

[3] = NCI Yeast Anticancer Drug Screen. Data for the sgs1 mgt1 strain (AID 161);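 note: 0% = growth of cultures given vehicle only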; conditions: S. cerevisiae sgs1 mgt1 strain, at 50.0 µM, hits give high values
Summary of the method: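 Percent growth inhibition was derived by comparing compound-exposed mutant yeast with vehicle-exposed cultures. The strain carries alterations in DNA damage repair.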

[4] = NCI Yeast Anticancer Drug Screen. Data for the cln2 rad14 strain (AID 165);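 note: 0% = growth equal to vehicle treated cultures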; conditions: S. cerevisiae cln2 rad14 strain, at 50.0 µM, hits give high values
Summary of the method: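 Yeast carrying cln2 and rad14 alterations (cell cycle control and DNA damage repair) were exposed to compounds. Growth inhibition was measured against vehicle-treated controls.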

[5] = NCI Yeast Anticancer Drug Screen. Data for the bub3 strain (AID 167); conditions: S. cerevisiae bub3 mutant strain, at 50.0 µM, hits give high values
Summary of the method: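 Inhibition values come from growth of compound-treated mutant yeast normalised to vehicle-treated controls.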

[6] = NCI Yeast Anticancer Drug Screen. Data for the mlh1 rad18 strain (AID 175); conditions: S. cerevisiae mlh1 rad18 strain growth inhibition; at 50.0 µM; hits give high values
Summary of the method: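 Growth inhibition of the yeast strain was measured after compound exposure and expressed relative to vehicle-treated controls. The strain carries defined defects in DNA damage repair.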

Measured: growth inhibition

COC1OC(CO)C(O)C1O (stereo unspecified)
inactive: [1] -25% | [2] -18.8% | [3] 2.55% | [4] -44.4% | [5] -4.85% | [6] -9.25%

O=[N+]([O-])c1ccc(OC(=S)N2CCOCC2)cc1
inactive: [1] -7.05% | [2] 9.3% | [3] -8.3% | [4] 0.15% | [5] -10.2% | [6] -0.65%

CCOC(=O)/C(O)=C/c1cc(=O)n(C)c2ccccc12
inactive: [1] -6.6% | [2] 10.7% | [3] -5.8% | [4] -21.8% | [5] -9.9% | [6] -17.4%

O=C(O)CCCC1CCC2NC(=O)NC2C1 (stereo unspecified)
inactive: [1] 1.55% | [2] 5.15% | [3] -5.45% | [4] 6.4% | [5] 16.5% | [6] -6%

O=C1OCCc2c1[nH]c1ccccc21
inactive: [1] 12.9% | [2] 10.7% | [3] 5.65% | [4] 22.9% | [5] 13.5% | [6] 17.6%

CC(=O)NNc1nc(C)c(C(=O)NNC(=O)C(=O)Nc2cccc(C(C)=O)c2)s1
inactive: [1] 7.3% | [2] 0.5% | [3] -23.1% | [4] 36.5% | [5] 0.85% | [6] -12.3%

Cc1nn(-c2nc(-c3ccc(Br)cc3)cs2)c(C)c1C
inactive: [1] 12.9% | [2] -4.9% | [3] -9.95% | [4] 9.6% | [5] 5.65% | [6] 3.45%

CC1=C2CCOC2=Nc2ccccc2O1
inactive: [1] 15.8% | [2] -6.3% | [3] 11.3% | [4] -1.8% | [5] -14.6% | [6] -6.2%

CCOC(=O)c1cn(C)c2c1C(=O)C(C(=O)OCC)CCN2C(=O)OCC (stereo unspecified)
inactive: [1] -1.5% | [2] 9.15% | [3] -11.8% | [4] 8.95% | [5] 1% | [6] -19.6%

C1CCC2C3CCC(O3)C2C1 (stereo unspecified)
inactive: [1] -4.2% | [2] 1.05% | [3] 5.4% | [4] -33.7% | [5] -39.1% | [6] 2.35%

O=c1[nH]cc(CNC2CCCCC2)c(=O)[nH]1
inactive: [1] 21.5% | [2] -9.35% | [3] 7.65% | [4] -0.2% | [5] 4.6% | [6] 8.2%

CC1=CC(=O)C(CN(C)C)(CN(C)C)C(C)(C)C1
inactive: [1] 4.85% | [2] 9.35% | [3] 7.65% | [4] 0.25% | [5] -1.65% | [6] 13.1%

O=C(c1ccccc1Br)C(F)(F)F
inactive: [1] -2.6% | [2] -19.5% | [3] -18.4% | [4] -17.5% | [5] -43.9% | [6] -3.8%

COc1cc(C)cc(C(=O)C2=NNCC2c2ccccc2)c1O (stereo unspecified)
inactive: [1] 23.1% | [2] 19.4% | [3] 26.8% | [4] 10.9% | [5] 17.1% | [6] 16.2%

O=C(/C=C/c1ccccc1)OCCCl
inactive: [1] -23.4% | [2] -15.1% | [3] -17.9% | [4] -14.1% | [5] -22.4% | [6] -7.35%

CCCCC(CC)C(=S)N1CCOCC1 (stereo unspecified)
inactive: [1] 0.95% | [2] -30.4% | [3] -18.8% | [4] 7.25% | [5] -4.65% | [6] -9.25%

COC(=O)C(=O)C1CCc2c(C(=O)OC)nc3[nH]n(-c4ccccc4)c(=O)c3c21 (stereo unspecified)
inactive: [1] 12.1% | [2] -14.3% | [3] 4.2% | [4] -30.2% | [5] 25.1% | [6] 0.25%

Cc1c(C(=O)C/C(=N\O)C(=O)Nc2cc(Cl)c(Cl)cc2Cl)[n+](=O)c2ccccc2n1[O-]
inactive: [1] 21.8% | [2] 14.3% | [3] 22.1% | [4] 14.7% | [5] 21.4% | [6] 32.4%

N#CC(C(=O)C(N)=O)c1ccccc1Cl (stereo unspecified)
inactive: [1] -13.5% | [2] -26.8% | [3] -6.8% | [4] -0.7% | [5] -12.2% | [6] -17.3%

CCCC1CCN(c2ccc([N+](=O)[O-])cc2[N+](=O)[O-])CC1
inactive: [1] 1.75% | [2] -4.75% | [3] 9.65% | [4] -19.2% | [5] 38.2% | [6] -1.15%

CCN(CC)c1ccc(/C=C(\C)c2nc3ccc(Cl)cc3[nH]2)cc1
inactive: [1] -5.35% | [2] 6.6% | [3] 4.5% | [4] 7% | [5] -5.95% | [6] -4.75%

CCCCCCCCOC1OC(COC(C)=O)C(OC(C)=O)C(OC(C)=O)C1OC(C)=O (stereo unspecified)
inactive: [1] -3% | [2] 3.75% | [3] -4.45% | [4] 6.75% | [5] -35.5% | [6] -6.95%

S=c1[nH]c2ccccc2n2cccc12
inactive: [1] 14.9% | [2] -7.15% | [3] 27.4% | [4] 12.8% | [5] -12.3% | [6] 19.2%

CC(C)NC(=O)Oc1ccccc1C(=O)OCc1ccccc1
inactive: [1] -0.45% | [2] 14.1% | [3] 28.9% | [4] -15.1% | [5] 13.4% | [6] 21.2%

O=C(O)/C=C/c1ccc(Oc2ccccc2C(=O)O)o1
inactive: [1] -3.45% | [2] -7.15% | [3] 5.05% | [4] 2.3% | [5] -1.2% | [6] -2.25%

CCc1c(Cc2[nH]c(C=O)c(C)c2CC)[nH]c(C=O)c1C
inactive: [1] 6.85% | [2] -11.9% | [3] 11.2% | [4] -1.05% | [5] 5.45% | [6] 3.8%

O=C1CCc2ccccc2-c2ccccc21
inactive: [1] 17.9% | [2] 5% | [3] -12.1% | [4] -32% | [5] -5.3% | [6] 5.4%

N#C/C(=C\c1ccc(Cl)cc1)c1nc2ccccc2c(=O)[nH]1
inactive: [1] 12.2% | [2] 17.9% | [3] -14.5% | [4] 5.7% | [5] 1.8% | [6] -53.2%

COC(=O)c1cc(C(=CCC[C@H]2CC[C@@]3(C)C(CCC4C3CC[C@@]3(C)C4CC[C@@H]3C(C)CCCC(C)C)C2)c2cc(Cl)c(O)c(C(=O)OC)c2)cc(Cl)c1O (stereo partly specified)
inactive: [1] 0% | [2] 4.1% | [3] -10% | [4] 6.6% | [5] 5.15% | [6] -18.4%

CCN1C(=O)NC(C)(c2ccccc2)C1=O (stereo unspecified)
inactive: [1] -2.9% | [2] 3.35% | [3] -3.45% | [4] -11.3% | [5] 10.1% | [6] 2.1%

C/C(=N/O)c1ccc(O)cc1O
inactive: [1] -16.7% | [2] -1.2% | [3] 3.65% | [4] -8.6% | [5] 5.15% | [6] 13.8%

COc1ccc(C(=O)C(c2ccccc2)c2ccccc2)cc1
inactive: [1] 6.65% | [2] 1.95% | [3] -13.2% | [4] 4.35% | [5] 9.25% | [6] 6%

O=C(N[C@@H](CCl)[C@H](Cl)c1ccc([N+](=O)[O-])cc1)c1ccc([N+](=O)[O-])o1
active: [1] 85.3% | [2] 76.2% | [3] 93.3% | [4] 83.7% | [5] 87.3% | [6] 92.8%

NC(CSS(=O)(=O)CC(N)C(=O)O)C(=O)O (stereo unspecified)
inactive: [1] -5.85% | [2] 3.45% | [3] 6.15% | [4] -20.7% | [5] 6.4% | [6] -7.05%

CCC(C)CC(O)CC(C)C (stereo unspecified)
inactive: [1] 13.9% | [2] 8.85% | [3] 1.2% | [4] 12.7% | [5] 2.65% | [6] 13%

CCOC(=O)C1Oc2ccccc2OC1C (stereo unspecified)
inactive: [1] 24.5% | [2] -15.7% | [3] 9.45% | [4] 12.9% | [5] 16.3% | [6] 3.85%

CC(=O)NC1C(OCc2ccccc2)OC(COC(=O)CCCCCCCCCCNc2ccc([N+](=O)[O-])c3[nH]c4ccccc4c(=O)c23)C(O)C1OC(C)C(=O)NC(C)C(=O)NC(CCC(N)=O)C(=O)OCc1ccccc1 (stereo unspecified)
inactive: [1] 30.7% | [2] 9.8% | [3] -3.3% | [4] 14.4% | [5] 6.15% | [6] 12.9%

Cc1nc2nn[nH]n2c(=O)c1CCO
inactive: [1] 13.2% | [2] 0.15% | [3] 16.2% | [4] 14.2% | [5] -6.95% | [6] -51.6%

Cc1ccc(N=C=Nc2ccc(C)cc2)cc1
inactive: [1] 2.65% | [2] 2.65% | [3] -3.05% | [4] -9.75% | [5] 2.85% | [6] -1.5%

O=c1[nH]c2ccccc2c(=O)n2cccc12
inactive: [1] 10.4% | [2] 23.6% | [3] 7.8% | [4] -7.5% | [5] -5.75% | [6] 1.9%

COc1cc(C2CC(C)=C(C)CC2C(=O)O)cc(OC)c1OC (stereo unspecified)
inactive: [1] 1.55% | [2] 22.4% | [3] 7.25% | [4] 30.1% | [5] 10.4% | [6] 19.8%
